From PubChem
A selection: hits, their analogues and other compounds. The true share with any hit is near 0.9%.
HIV TAR-Tat: HIV-1 TAR-Tat binding disruption. HIV-1 TAR RNA, Tat peptide displacement FRET; hits give high values. z-score (test concentration not listed). hit rate 0.6% among 100,000. AID 1259389; active means z-score of 3 or more in at least 2 runs
CDC25B-CDK2 inh: human CDC25B-CDK2/CyclinA binding inhibition | z-score (test concentration not listed) | hit rate 0.72% among 94,000 | AID 1259370 | P30305+P24941 | HTRF CDC25B-CDK2/CyclinA binding, anti-His/anti-Flag; hits give high values; in the data active means z-score above about 3.2
The depositor's hits bear a star; x = not tested or not shown.

SMILES	HIV TAR-Tat	CDC25B-CDK2 inh
Cc1noc(NS(=O)(=O)c2ccc(NC(=O)c3nn(-c4ccccc4)ccc3=O)cc2)c1C	16*	-0.82
CC1CCCCC1NC(=O)c1cc2sccc2n1C (centres undefined)	1.1	0.23
CCCCCn1c(=O)c2c(nc3n2CCN3c2ccc(C)cc2)n(C)c1=O	5.2*	x
O=c1[nH]cc(C(F)(F)F)cc1Cl	x	-2.6
CSc1ncc(Cl)c(C(=O)Oc2ccc(C)cc2C)n1	1.8	-2
O=C(O)c1cc(-c2ccccc2)nc2n[nH]c(-c3ccccc3)c12	0.44	x
Cc1c(C(=O)N2CCCCC2)c(S(=O)(=O)N2CCCc3ccccc32)c(C)n1C	-1.9	x
O=C1CC(c2ccco2)Cc2[nH]c(=O)c(-c3nc(-c4ccc(Oc5ccccc5)cc4)cs3)cc21 (centres undefined)	0.71	16
O=c1ccc(-c2ccc(S(=O)(=O)Nc3ccc(Br)cc3F)o2)n[nH]1	18*	x
O=C(Nc1ccc(F)cc1F)C1CCN(c2nnc(-n3cccc3)s2)CC1	1.4	x
Cc1ccc(NC(=O)Nc2cccnc2)cc1Cl	x	0.99
COC(=O)C(N)Cc1ccc(O)c(O)c1 (centres undefined)	-0.49	-2.2
Cc1ccc(C(=O)NCc2ccc3c(c2)OCO3)cc1NC(=O)C1=CSCCO1	1.6	x
O=c1cc2nc(-c3cccs3)nc(SCc3ccc(Br)cc3)n2[nH]1	27*	x
Cc1nc2sccn2c(=O)c1NC(=O)c1ccco1	1.4	x
CCS(=O)(=O)N1CCC2(CC1)OC(=O)C(C)=C2C(=O)Nc1ccc(Br)cc1F	-0.08	x
O=C(/C=C/c1ccco1)Nc1ccc(C(=O)O)cc1NC(=O)/C=C/c1ccco1	x	17*
COc1ccccc1-n1c(O)c(C2=Nc3ccccc3SC(c3cccc(O)c3)C2)c(=O)[nH]c1=O (centres undefined)	0.14	0.75
Cc1sc2ncn(CC(=O)N3CCN(C)CC3)c(=O)c2c1S(=O)(=O)N1CCCCC1	x	-0.41
COc1ccc(Cl)cc1NC(=O)CSc1nnc(C)n2c1cc1occc12	5.2	x
COc1cc(C2N3CC4(C)CN2CC(C)(C3)C4O)ccc1O (centres undefined)	x	-4.3
Cc1ccc(C)c(Nc2c(-c3ccc(C(C)C)cc3)c(=O)c2=O)c1	1.3	x
O=c1c(O)cc([C@H]2Oc3cc(O)cc(O)c3C[C@H]2O)cc2c([C@H]3Oc4cc(O)cc(O)c4C[C@H]3O)cc(O)c(O)c12	18*	x
Cc1oc2c(cc(O)c3ccccc32)c1C(=O)O	-5.5	8.6*
O=C(CCc1nc2sc3c(c2c(=O)[nH]1)CCCCC3)NC1CCCC1	18*	x
SMILES	HIV TAR-Tat	CDC25B-CDK2 inh
COc1ccc(-c2noc(CC3CCCCC3)n2)cc1OC	1.6	16*
CCC(C(=O)NCCc1cccs1)n1nc(C)c2sc3ccccc3c2c1=O (centres undefined)	1.5	-1.1
COc1ccc(C2CC(=O)N3CN(c4ccccc4)CSC3=C2C#N)c(OC)c1 (centres undefined)	-1.4	5.2*
CCS(=O)(=O)N1CCN(c2cc(Nc3ccc(C)cc3)nc(C)n2)CC1	-0.59	-1.1
Cn1c(=O)c(C(=O)O)nc2ccccc21	0.87	-1.8
COc1ccccc1Nc1nc(-c2cc3c(ccc4ccccc43)oc2=O)cs1	x	-1
CCC1CCCCN1CCCNC(=O)C1CCCN(S(=O)(=O)N2CCCCC2)C1 (centres undefined)	4.5*	x
O=c1c(NCCc2ccc(Cl)cc2)c(-c2ccc(Cl)cc2)c1=O	-1.6	x
O=[N+]([O-])c1ccc(/C=C/C2Oc3ccccc3C3CC(c4cccs4)=NN23)o1 (centres undefined)	13*	1.5
CCSc1nc2c(c(=O)[nH]1)C(c1cccc(O)c1)CC(=O)N2 (centres undefined)	0.62	-1.4
Cc1cc(C)cc(NC(=O)NCc2c(-n3cccc3)sc3c2CCCC3)c1	0.31	-0.2
Cc1cc(=O)cc(C)n1-c1ccc(C(=O)O)cc1	-1.7	0.84
Cc1nn2c(=O)cc(CSc3nc(-c4ccccc4)nc4cc(=O)[nH]n34)nc2s1	0.72	x
CCn1nc(-n2cnnc2)c(NC(=O)c2ccc3c(c2)OCO3)c1C	0.48	-2
Cc1sc(-n2c(C)c3c(C)nnc(C)c3c2C)nc1-c1cccs1	2.9	-0.79
Cn1c(=O)n(C)c2cc(C(=O)C(=O)c3ccccc3)ccc21	-0.45	-3.4
COc1ccc(-c2nc(=S)c3c([nH]2)Oc2ccccc2C3)cc1O	1.3	10*
COc1ccccc1Cn1cc2c(-c3ccc(F)cc3)nnc-2c2cc3c(cc21)OCO3	2	0.03
CCOC(=O)CNC(=O)CSc1nc(-c2cccs2)nc2c1c(=O)n(C)c(=O)n2C	x	-1.3
O=C(O)c1cc(-c2cc(C(=O)O)c3ccccc3n2)nc2ccccc12	1.1	1.6
